# According to PubChem BioAssay (Tox21):
# Records with an inconclusive call do not appear. Where a call stands in place of a potency, no number is given. Calls of active or inactive are those of the source. The call rests on the fitted dose curve.
# Target: 5-hydroxytryptamine receptor 2A (Homo sapiens) (UniProt P28223)
# Assay: 5-hydroxytryptamine receptor 2A (HTR2A) small molecule antagonists, cell-based qHTS assay (AID 1963586); further: nearly all actives have a fitted effect of over 45% in size
# Settings: HTR2A-CHO cells, DOI-induced calcium flux, fluorescence; series mostly up to 61.5 µM
# Source text: National Center for Advancing Translational Sciences [NCATS]
# Division of Preclinical Innovation [DPI]
# U.S. Environmental Protection Agency [EPA]
# National Institutes of Environmental Health Sciences [NIEHS]
# National Toxicology Program [NTP]
# U.S. Food and Drug Administration [FDA]
# The HTR2A receptor is a subtype of the 5-HT2 receptor that belongs to the serotonin receptor family and is a G protein-coupled receptor (GPCR). The HTR2A-CHO cell line stably expressing human 5-hydroxytryptamine receptor 2A (HTR2A) can be used for screening antagonists of interactions between 5-HT2 and its ligands. The HTR2A-CHO calcium flux assay is a homogeneous fluorescence-based assay for detecting the intracellular calcium level using FDSS kinetic plate reader system.
# Tox21 Assay Protocol Summary:
# HTR2A-CHO cells were dispensed at 2000 cells/3uL/well in 1536-well black-clear bottom plates using a Multidrop Dispenser. After the assay plates were incubated at a 37 C/5% CO2 incubator for 18 h, 3 uL of Dye Loading Buffer was transferred to the assay plate by a Flying Reagent Dispenser. The assay plates were incubated at 37 C for 1h. For antagonist mode, 23 nL of compounds dissolved in DMSO, positive controls or DMSO only was transferred to the assay plate by a pin tool. After 5 min incubation at room temperature, 1.5 uL of 4-Iodo-2,5-dimethoxy-alpha-methylbenzeneethanamine hydrochloride (DOI) at 4nM was added to each well. The fluorescence intensity in the plates was measured using FDSS 7000EX kinetic plate reader for 3 min at 1 sec intervals.
# Chain of 5-hydroxytryptamine receptor 2A (Homo sapiens) (P28223 whole entry, looked up): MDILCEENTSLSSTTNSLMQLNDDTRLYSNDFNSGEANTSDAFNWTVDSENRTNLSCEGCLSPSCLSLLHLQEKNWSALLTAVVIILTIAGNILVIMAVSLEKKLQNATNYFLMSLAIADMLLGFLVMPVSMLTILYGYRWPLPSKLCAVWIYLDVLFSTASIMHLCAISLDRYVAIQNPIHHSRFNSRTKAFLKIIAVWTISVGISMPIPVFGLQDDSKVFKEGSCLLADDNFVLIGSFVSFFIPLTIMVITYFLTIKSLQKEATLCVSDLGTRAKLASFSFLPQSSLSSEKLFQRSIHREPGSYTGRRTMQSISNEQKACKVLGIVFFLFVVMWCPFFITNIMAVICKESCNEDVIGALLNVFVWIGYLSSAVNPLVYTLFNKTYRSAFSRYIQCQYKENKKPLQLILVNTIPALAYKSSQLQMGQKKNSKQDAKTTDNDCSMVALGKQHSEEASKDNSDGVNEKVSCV
row,Structure (SMILES),Potency
1,COC(C)CCO (stereo not given),inactive
2,CCCNC(C)C(=O)Nc1c(C)csc1C(=O)OC (stereo not given),inactive
3,Cc1cc2nc3ccc(=[N+](C)C)cc-3sc2cc1N,inactive
4,COC(=O)C1=C(C)NC(C)=C(C(=O)OCC(C)=O)C1c1ccccc1[N+](=O)[O-] (stereo not given),inactive
5,O=S(=O)(O)c1cc(O)ccc1O,inactive
6,COc1cc(Cc2cnc(N)nc2N)cc(OC)c1OC,inactive
7,CC(C)(C)C(=O)c1ccccc1,inactive
8,CCC1(c2cnc[nH]2)Cc2ccccc2C1,inactive
9,Cc1ccc(C)c([N+](=O)[O-])c1,inactive
10,CC(C)C1=CC2=CC[C@@H]3[C@](C)(CCC[C@@]3(C)C(=O)O)[C@H]2CC1,inactive
11,O=C(O)c1nc(Cl)c(Cl)c(Cl)c1Cl,inactive
12,COc1ccc2cc1Oc1ccc(cc1)C[C@H]1c3c(cc4c(c3Oc3cc5c(cc3OC)CCN(C)[C@@H]5C2)OCO4)CCN1C,inactive
13,CN1CCN(C(=O)C2CCCCC2)CC1,inactive
14,O=C(O)Cc1ccc(OCCNC[C@H](O)c2ccccc2)cc1,inactive
15,O=C(O)CCCl,inactive
16,O=Cc1ccc(Cl)c([N+](=O)[O-])c1,inactive
17,S=C(S)NCCNC(=S)S,inactive
18,COc1cc(C(=O)NC2CCN(C)CC2)ccc1Nc1ncc2c(n1)N(C1CCCC1)CC(F)(F)C(=O)N2C,inactive
19,COC(=O)NCCC[Si](OC)(OC)OC,inactive
20,S=c1[nH]c2ccccc2s1,inactive

row,Structure (SMILES),Potency
1,CC(C)(C)CC(C)(C)c1ccc(OCCO)cc1,inactive
2,CC(C)(C)C(O)/C=C/c1ccc2c(c1)OCO2 (stereo not given),inactive
3,O=c1oc2cc(O)ccc2c2oc3cc(O)ccc3c12,inactive
4,C[n+]1c2cc(N)ccc2cc2ccc(N)cc21 (tested in a mixture with another compound),inactive
5,CCCCc1oc2ccc(NS(C)(=O)=O)cc2c1C(=O)c1ccc(OCCCN(CCCC)CCCC)cc1,inactive
6,O=C1NCCN1,inactive
7,CCCCCCOC(=O)c1ccccc1,inactive
8,CCCC(=O)OC(C)(C)Cc1ccccc1,inactive
9,Cc1ccc(Nc2c(F)cccc2Cl)c(CC(=O)O)c1,inactive
10,Cc1cc(O)c(C(C)C)cc1Cl,inactive
11,CC1(C)C(=O)N(Br)C(=O)N1Br,inactive
12,Cc1ccc(N)cc1S(=O)(=O)O,inactive
13,CCCCNCCCC,inactive
14,C=Cc1ccc(S(=O)(=O)O)cc1,inactive
15,CN1CCN(C)CC1,inactive
16,O=C1NCC2(CCN(CCc3ccccc3)CC2)O1,inactive
17,CCCCCCCCC(=O)OCC(C)OC(=O)CCCCCCCC (stereo not given),inactive
18,CCCCC(CC)COC(=O)c1ccccc1 (stereo not given),inactive
19,NC(=S)NC(N)=S,inactive
20,CCOC(=O)C1=C[C@]2(CC)CCCN3CCc4c(n1c1ccccc41)[C@@H]32,inactive
